# Source: PMC9174471
# Target: Histone H4 (UniProt P62805)
# Assay: cross-link between two proteins; cross-linking mass spectrometry
substance,measurement,value
"ADP/ATP translocase 3, P12236",listed as a hit,yes
